Measurements taken from PubChem BioAssay (NCATS).
Where “and” joins values, the source holds several entries; their conditions need not be identical. Equal entries are not always repeated. Results filed as inconclusive are left out. Calls of active or inactive are those of the source. Unless noted, calls come from the whole dose curve.

What was measured:
[1] = Cell Viability - BJ (AID 421); conditions: BJ fibroblast viability, qHTS;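 note: potency is the fitted concentration of half-maximal effect; cells exposed to compound for 40 hours at 37 °C before readout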
Procedure, shortened: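 Luminescent ATP signal (CellTiter-Glo, 20 min at room temperature) served as the read-out of viable BJ cells after 40 hours of compound treatment. Responses were scaled between DMSO and 100 uM tamoxifen, and AC50 values were obtained by Hill modeling.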

[2] = Cell Viability - HepG2 (AID 433); conditions: qHTS;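 note: potency is the fitted concentration of half-maximal effect; potency for ATP loss meaning cytotoxicity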
Procedure, shortened: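 HepG2 cells, 1500 per well, treated 40 hr at 37 °C in complete medium; viability from intracellular ATP by CellTiter-Glo luminescence. Normalized to DMSO and 100 uM tamoxifen; AC50 from Hill fit of qHTS concentration-response.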

[3] = Cell Viability - N2a (AID 540; active = well fitted cell-killing curve with a large enough effect;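 note: plate controls were DMSO alone for no effect and tamoxifen control for full effect; nearly all actives have a fitted effect of over 45% in size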); conditions: N2a mouse neuroblastoma cell viability; activity change, negative = cytotoxicity: at 92.2 µM (top of the series)
Procedure, shortened: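 Mouse neuroblastoma N2a cells, 1500/well, exposed to compounds 40 h at 37 °C in complete medium. Viability measured as cellular ATP by CellTiter-Glo luminescence; AC50 from Hill fits of concentration-response.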

[4] = MultiTox-Fluor Cytotoxicity Assay - LYMP1-001 - Live Cells (AID 947; active = well fitted cell-killing curve with a large enough effect;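 note: 0% = DMSO only and full inhibition = tetraoctylammonium bromide control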); conditions: LYMP1-001 lymphoblastoid cells, live-cell protease fluorescence viability; series mostly up to 92.2 µM
[5] = molecular target: Estrogen receptor (Homo sapiens) (UniProt P03372); assay: qHTS assay for small molecule antagonists of estrogen receptor alpha signaling (AID 588513; active = well fitted curve in the direction sought with a large enough effect in the signal ratio, with a control signal flat, not every such curve was filed as active; the % refers to the signal ratio; note: % is set by controls: 0 for no effect and ±100 for the full control effect); conditions: ER-alpha-UAS-bla HEK293, beta-lactamase ratio, antagonist mode; series mostly up to 76.9 µM
Estrogen receptor (Homo sapiens), sequence (P03372 whole entry, looked up): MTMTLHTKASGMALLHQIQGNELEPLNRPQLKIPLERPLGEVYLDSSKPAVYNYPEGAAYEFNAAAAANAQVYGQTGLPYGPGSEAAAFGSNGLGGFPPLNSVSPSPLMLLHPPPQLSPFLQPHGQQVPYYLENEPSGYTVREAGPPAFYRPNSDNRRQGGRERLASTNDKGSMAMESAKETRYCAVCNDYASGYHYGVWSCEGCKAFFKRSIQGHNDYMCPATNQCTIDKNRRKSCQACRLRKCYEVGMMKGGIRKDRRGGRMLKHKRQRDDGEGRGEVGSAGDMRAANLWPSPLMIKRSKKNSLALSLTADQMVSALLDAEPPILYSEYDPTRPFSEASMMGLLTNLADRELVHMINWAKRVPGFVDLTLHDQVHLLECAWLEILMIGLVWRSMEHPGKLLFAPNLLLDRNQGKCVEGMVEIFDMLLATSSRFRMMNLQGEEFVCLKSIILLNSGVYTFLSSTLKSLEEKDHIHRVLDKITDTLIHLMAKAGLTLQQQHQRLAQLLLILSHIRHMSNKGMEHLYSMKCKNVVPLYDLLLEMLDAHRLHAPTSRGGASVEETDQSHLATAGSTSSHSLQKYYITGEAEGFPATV
Procedure, shortened: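 ER-alpha-UAS-bla GripTite HEK 293 cells in 2% charcoal/dextran-treated FBS medium; compounds titrated (1:2, duplicate), then stimulated with 0.5 nM 17-beta-estradiol for 18 h at 37C. CCF4 beta-lactamase fluorescence; Hill-fit IC50 and efficacy.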

[6] = molecular target: Glucocorticoid receptor (Homo sapiens) (UniProt P04150); assay: qHTS assay for small molecule agonists of glucocorticoid receptor signaling (AID 588532; active = well fitted curve in the direction sought with a large enough effect in the signal ratio, with a control signal flat; the % refers to the signal ratio;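 note: 100% = dexamethasone at 0.1 µM and 0% = DMSO only wells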); conditions: HeLa MMTV-bla, beta-lactamase ratio, agonist, 18 h; stronger effect = higher value; percent of dexamethasone control, DMSO zero
Glucocorticoid receptor (Homo sapiens), sequence (P04150 whole entry, looked up): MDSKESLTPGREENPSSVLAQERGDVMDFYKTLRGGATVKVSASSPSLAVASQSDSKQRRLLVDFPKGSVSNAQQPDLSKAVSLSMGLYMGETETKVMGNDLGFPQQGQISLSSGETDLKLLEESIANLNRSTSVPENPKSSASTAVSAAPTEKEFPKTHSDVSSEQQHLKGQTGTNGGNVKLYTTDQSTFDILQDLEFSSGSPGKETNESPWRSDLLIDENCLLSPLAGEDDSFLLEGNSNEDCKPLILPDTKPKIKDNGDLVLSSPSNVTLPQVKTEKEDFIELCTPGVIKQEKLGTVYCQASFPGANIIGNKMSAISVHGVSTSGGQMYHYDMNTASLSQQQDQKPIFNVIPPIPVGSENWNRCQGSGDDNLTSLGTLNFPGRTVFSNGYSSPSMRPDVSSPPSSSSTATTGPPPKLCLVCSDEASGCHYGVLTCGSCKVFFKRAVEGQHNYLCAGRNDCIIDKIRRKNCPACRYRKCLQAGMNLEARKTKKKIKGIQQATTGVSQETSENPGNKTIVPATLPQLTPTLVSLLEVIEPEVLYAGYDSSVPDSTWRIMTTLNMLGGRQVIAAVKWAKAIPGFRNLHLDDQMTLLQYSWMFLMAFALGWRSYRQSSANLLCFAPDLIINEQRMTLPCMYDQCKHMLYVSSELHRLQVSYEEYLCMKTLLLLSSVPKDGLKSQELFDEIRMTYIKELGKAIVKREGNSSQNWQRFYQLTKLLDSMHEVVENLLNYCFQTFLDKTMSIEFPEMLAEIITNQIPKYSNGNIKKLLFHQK
Procedure, shortened: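 MMTV-bla HeLa beta-lactamase reporter cells in 1% charcoal/dextran FBS medium, compounds up to 92 uM for 18 h at 37 C, CCF4 readout; normalized to 0.1 uM dexamethasone (100%), EC50 and efficacy from Hill fits.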

[7] = molecular target: Glucocorticoid receptor (Homo sapiens) (UniProt P04150); assay: qHTS assay for small molecule antagonists of glucocorticoid receptor signaling (AID 588533; active = well fitted inhibition curve with a large enough effect in the signal ratio, with a control signal flat, not every such curve was filed as active; the % refers to the signal ratio; note: % is set by controls: 0 for no effect and ±100 for the full control effect); conditions: HeLa MMTV-bla, GRE beta-lactamase ratio, antagonist mode, 18 h; series mostly up to 76.8 µM
Procedure, shortened: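 Antagonist-mode qHTS: compound titrations added to GRE-bla HeLa cells, then dexamethasone 2 nM final; 18 h, 37 C. CCF4 FRET fluorescence normalized to dexamethasone and DMSO; IC50 from Hill fit.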

[8] = molecular target: Peroxisome proliferator-activated receptor gamma (Homo sapiens) (UniProt P37231); assay: qHTS assay for small molecule agonists of peroxisome proliferator-activated receptor gamma signaling (AID 588536; active = well fitted curve in the direction sought with a large enough effect in the signal ratio, with a control signal flat, not every such curve was filed as active; the % refers to the signal ratio;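 note: 0% = DMSO basal wells and 100% = rosiglitazone at 2 µM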); conditions: HEK293 PPARg-UAS-bla, beta-lactamase ratio, 16 h, percent of rosiglitazone response, DMSO as zero; series mostly up to 76.7 µM
Peroxisome proliferator-activated receptor gamma (Homo sapiens), sequence (P37231 whole entry, looked up): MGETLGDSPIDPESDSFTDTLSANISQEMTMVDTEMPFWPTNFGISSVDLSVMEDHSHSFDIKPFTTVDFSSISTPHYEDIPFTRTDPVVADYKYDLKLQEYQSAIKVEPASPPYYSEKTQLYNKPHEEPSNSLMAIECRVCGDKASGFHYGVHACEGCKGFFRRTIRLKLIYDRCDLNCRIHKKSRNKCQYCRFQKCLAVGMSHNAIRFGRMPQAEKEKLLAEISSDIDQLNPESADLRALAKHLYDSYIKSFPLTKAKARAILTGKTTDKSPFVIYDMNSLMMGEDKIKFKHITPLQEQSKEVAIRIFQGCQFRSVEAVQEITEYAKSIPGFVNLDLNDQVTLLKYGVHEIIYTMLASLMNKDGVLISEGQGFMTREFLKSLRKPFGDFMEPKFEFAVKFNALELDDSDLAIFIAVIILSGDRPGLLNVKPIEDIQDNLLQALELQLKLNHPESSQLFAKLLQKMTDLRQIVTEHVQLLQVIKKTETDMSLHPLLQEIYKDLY
Procedure, shortened: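 PPAR-gamma-UAS-bla HEK293 cells in medium with 1% charcoal/dextran-treated FBS were exposed to compounds for 16 h at 37 C. Beta-lactamase activity was read with CCF4 substrate (405 nm excitation, 460/530 nm emission).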

[9] = molecular target: Peroxisome proliferator-activated receptor gamma (Homo sapiens) (UniProt P37231); assay: qHTS assay for small molecule antagonists of peroxisome proliferator-activated receptor gamma signaling (AID 588537; active = well fitted inhibition curve with a large enough effect in the signal ratio, with a control signal flat, not every such curve was filed as active; the % refers to the signal ratio;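 note: reporter cells co-stimulated with 50 nM rosiglitazone agonist during compound treatment; % of control where 0% means no effect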); conditions: HEK293 PPARg-UAS-bla, beta-lactamase ratio, antagonist mode; series mostly up to 76.8 µM
Procedure, shortened: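 PPARγ-UAS-bla HEK293 cells (3000/well) in 1% charcoal/dextran-stripped FBS are treated with compound, then stimulated with 50 nM rosiglitazone for 16 h at 37 °C. Read-out is CCF4 β-lactamase fluorescence after 2 h at RT. IC50 comes from Hill fits normalised to rosiglitazone and DMSO.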

[10] = molecular target: Vitamin D3 receptor (Homo sapiens) (UniProt P11473); assay: qHTS assay for small molecule antagonists of vitamin D receptor signaling (AID 588541); conditions: HEK293T VDR-UAS-bla, beta-lactamase ratio, antagonist mode; series mostly up to 76.7 µM;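 note: receptor activated by calcitriol during compound treatment; % is set by controls: 0 for no effect and ±100 for the full control effect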
Vitamin D3 receptor (Homo sapiens), sequence (P11473 whole entry, looked up): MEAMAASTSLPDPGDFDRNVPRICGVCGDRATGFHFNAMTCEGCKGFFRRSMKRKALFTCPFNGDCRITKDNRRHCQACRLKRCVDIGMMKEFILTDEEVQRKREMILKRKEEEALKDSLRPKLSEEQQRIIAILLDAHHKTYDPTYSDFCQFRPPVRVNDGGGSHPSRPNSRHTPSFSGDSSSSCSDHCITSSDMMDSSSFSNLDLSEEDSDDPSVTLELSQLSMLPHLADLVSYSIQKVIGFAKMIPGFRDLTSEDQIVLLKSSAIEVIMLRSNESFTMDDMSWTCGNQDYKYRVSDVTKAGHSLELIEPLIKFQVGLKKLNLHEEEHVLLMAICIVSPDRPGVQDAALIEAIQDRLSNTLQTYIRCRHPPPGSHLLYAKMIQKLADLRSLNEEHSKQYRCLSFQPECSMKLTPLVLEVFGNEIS
Procedure, shortened: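 VDR-UAS-bla HEK293T cells in 2% charcoal-stripped FBS were stimulated with 1-alpha,25-dihydroxyvitamin D3 (3 nM final) plus compound for 16 h at 37 C. The beta-lactamase CCF4 readout was normalized to 50 nM agonist and DMSO, and Hill fits gave IC50.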

[11] = molecular target: Thyroid hormone receptor beta (Homo sapiens) (UniProt P10828); assay: qHTS assay for small molecule antagonists of thyroid hormone receptor beta signaling (AID 588547; active = well fitted inhibition curve with a large enough effect in the signal ratio, with a control signal flat, not every such curve was filed as active; the % refers to the signal ratio;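 note: cells stimulated with 0.4 nM T3 agonist during compound exposure; % is set by controls: 0 for no effect and ±100 for the full control effect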); conditions: TR-UAS-bla HEK293, beta-lactamase ratio, antagonist mode, 18 h
Thyroid hormone receptor beta (Homo sapiens), sequence (P10828 whole entry, looked up): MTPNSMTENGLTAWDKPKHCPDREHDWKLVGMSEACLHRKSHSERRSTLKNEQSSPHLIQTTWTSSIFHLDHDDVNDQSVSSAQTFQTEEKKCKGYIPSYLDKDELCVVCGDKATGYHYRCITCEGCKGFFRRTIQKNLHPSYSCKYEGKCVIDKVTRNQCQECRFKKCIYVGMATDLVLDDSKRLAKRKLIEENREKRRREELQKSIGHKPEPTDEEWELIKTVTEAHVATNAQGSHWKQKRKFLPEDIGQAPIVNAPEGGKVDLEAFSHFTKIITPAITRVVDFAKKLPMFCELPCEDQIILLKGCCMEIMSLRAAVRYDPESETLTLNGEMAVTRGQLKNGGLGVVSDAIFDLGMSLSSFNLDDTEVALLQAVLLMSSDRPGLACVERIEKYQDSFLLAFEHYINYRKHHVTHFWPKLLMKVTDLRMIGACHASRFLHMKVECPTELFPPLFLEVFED
Procedure, shortened: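 TR-UAS-bla GripTite HEK293 cells in 2% charcoal/dextran FBS medium; compounds 0.59 nM to 92 uM with T3 at 0.4nM final, 18 h at 37 C. Beta-lactamase read by CCF4 fluorescence (460/530 nm); Hill fits gave IC50 and efficacy.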

[12] = qHTS assay for small molecule agonists of the antioxidant response element (ARE) signaling pathway (AID 651741; active = well fitted activation curve with a large enough effect in the signal ratio; the % refers to the signal ratio; note: % of control where 0% means no effect); conditions: HepG2 ARE-bla reporter, beta-lactamase FRET ratio, 16 h; series mostly up to 96 µM
Procedure, shortened: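 CellSensor ARE-bla HepG2 cells (2,000/well) carrying ARE-driven beta-lactamase, exposed 16 h at 37 C. LiveBLAzer B/G FRET substrate added for 2 h at room temperature; fluorescence intensity read.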

[13] = molecular target: Bile acid receptor (Homo sapiens) (UniProt Q96RI1); assay: qHTS assay for small molecule agonists of farnesoid X receptor signaling (AID 588527); conditions: HEK293T FXR-UAS-bla, beta-lactamase ratio, 16 h; stronger effect = higher value;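 note: 0% = vehicle basal and 100% = reference agonist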
Bile acid receptor (Homo sapiens), sequence (Q96RI1 whole entry, looked up): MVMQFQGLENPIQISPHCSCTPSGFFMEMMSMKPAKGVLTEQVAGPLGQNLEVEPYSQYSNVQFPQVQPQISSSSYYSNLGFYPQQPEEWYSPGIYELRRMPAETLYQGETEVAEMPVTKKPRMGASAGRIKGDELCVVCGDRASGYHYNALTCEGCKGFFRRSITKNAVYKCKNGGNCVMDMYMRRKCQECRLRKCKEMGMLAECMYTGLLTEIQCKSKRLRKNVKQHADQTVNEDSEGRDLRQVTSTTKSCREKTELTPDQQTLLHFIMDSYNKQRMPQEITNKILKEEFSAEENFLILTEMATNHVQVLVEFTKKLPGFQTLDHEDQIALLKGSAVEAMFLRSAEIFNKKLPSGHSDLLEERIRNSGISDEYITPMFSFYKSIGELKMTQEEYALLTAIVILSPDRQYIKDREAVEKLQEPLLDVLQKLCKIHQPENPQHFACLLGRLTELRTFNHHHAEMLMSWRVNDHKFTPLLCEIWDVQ
Procedure, shortened: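 FXR-UAS-bla HEK293T, 10% dialyzed FBS; cpds up to 92 uM titration, 16 h 37 C; CCF4 dye 2 h RT; fluorescence. Normalized to chenodeoxycholic acid 100 uM (100%) and DMSO (0%); Hill fit gives EC50, efficacy.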

[14] = molecular target: Thyroid hormone receptor beta (Homo sapiens) (UniProt P10828); assay: qHTS assay for small molecule agonists of thyroid hormone receptor beta signaling (AID 588545); conditions: TR-UAS-bla GripTite HEK 293, beta-lactamase ratio, agonist mode, 18 h; series mostly up to 76.7 µM;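 note: 0% = DMSO only and 100% = 10 nM T3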
Procedure, shortened: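 TR-UAS-bla-GripTite HEK 293 cells in medium with 2% charcoal/dextran FBS, 0.1 mM NEAA and 1 mM sodium pyruvate were treated with titrated compounds for 18 hrs at 37 C. Beta-lactamase reporter was read with CCF4 dye (ex 405, em 460/530 nm); EC50 from Hill fits.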

[15] = qHTS assay for small molecule activators of the p53 signaling pathway (AID 651743; active = well fitted activation curve with a large enough effect in the signal ratio, not every such curve was filed as active; the % refers to the signal ratio; note: % of control where 0% means no effect); conditions: HCT-116 p53RE-bla, beta-lactamase FRET ratio, 16 h; activation: stronger effect = higher value
Procedure, shortened: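 p53RE-bla HCT-116 cells carrying a beta-lactamase reporter under p53 response elements were exposed to compounds for 16 hours at 37 C. Reporter activity read as fluorescence after 2 hours at room temperature with LiveBLAzer B/G FRET substrate.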

[16] = Cell Viability - MRC5 (AID 434); conditions: MRC5 lung fibroblast viability, qHTS;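 note: potency is the fitted concentration of half-maximal effect; potency reflects cytotoxicity seen as loss of intracellular ATP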
Procedure, shortened: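 MRC5 normal human lung fibroblasts, 1500 cells/well, exposed to compound for 40 hr at 37 C. Cellular ATP was read by CellTiter-Glo luminescence; data normalized to DMSO and 100 uM tamoxifen, with AC50 from Hill fits.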

[17] = qHTS assay for small molecule disruptors of the mitochondrial membrane potential - 1 hr assay (AID 651754); conditions: series mostly up to 92.2 µM; note: % is set by controls: 0 for no effect and ±100 for the full control effect; nearly all actives have a fitted effect of over 35% in size
Procedure, shortened: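 HepG2 cells, attached overnight, were exposed to compound for 1 hr at 37C, then stained 30 min with a potentiometric dye. Ratio of red aggregate (590nm) to green monomer (535nm) fluorescence reports membrane potential; collapse shifts signal toward green.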

[18] = molecular target: Peroxisome proliferator-activated receptor delta (Homo sapiens) (UniProt Q03181); assay: qHTS assay for small molecule agonists of peroxisome proliferator-activated receptor delta signaling (AID 588534); conditions: HEK293T PPARdelta-UAS-bla, beta-lactamase ratio, 18 h; series mostly up to 76.7 µM;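 note: 0% = DMSO basal wells and 100% = positive control agonist at 10 µM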
Peroxisome proliferator-activated receptor delta (Homo sapiens), sequence (Q03181 whole entry, looked up): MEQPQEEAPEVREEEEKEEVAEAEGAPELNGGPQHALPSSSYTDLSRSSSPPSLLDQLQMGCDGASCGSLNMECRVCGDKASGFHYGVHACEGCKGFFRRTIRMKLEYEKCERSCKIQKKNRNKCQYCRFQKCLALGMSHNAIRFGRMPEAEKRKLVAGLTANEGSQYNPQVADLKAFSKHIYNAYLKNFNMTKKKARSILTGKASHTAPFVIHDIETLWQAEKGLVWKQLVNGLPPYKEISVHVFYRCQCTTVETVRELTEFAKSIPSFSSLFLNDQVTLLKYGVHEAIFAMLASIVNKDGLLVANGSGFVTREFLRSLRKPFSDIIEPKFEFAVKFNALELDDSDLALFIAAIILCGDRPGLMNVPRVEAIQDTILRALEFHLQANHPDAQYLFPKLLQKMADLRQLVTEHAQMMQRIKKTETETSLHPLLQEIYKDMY
Procedure, shortened: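 Cells carrying a PPAR-delta beta-lactamase reporter were treated with compounds for 18 h at 37 °C in agonist mode. CCF4 fluorescence was read after 2 h; EC50 and efficacy from Hill fits.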

[19] = qHTS assay for small molecule antagonists of peroxisome proliferator-activated receptor delta signaling (AID 588535; active = well fitted inhibition curve with a large enough effect in the signal ratio, with a control signal flat, not every such curve was filed as active; the % refers to the signal ratio;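 for max response: cells co-treated with a PPAR-delta agonist as stimulator during compound exposure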); conditions: HEK293T PPARd-UAS-bla, beta-lactamase FRET ratio, 18 h; 460 nm channel
Procedure, shortened: (§1)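 Antagonist-mode beta-lactamase reporter (GeneBLAzer PPAR-delta-UAS-bla) in HEK293T cells, 2% charcoal/dextran FBS, 4000 cells/well. Compound titrations, 18 h at 37 C; CCF4 ratio read, IC50 and efficacy from Hill fits.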

[20] = molecular target: Peroxisome proliferator-activated receptor delta (Homo sapiens) (UniProt Q03181); assay: as above; conditions: HEK293T PPARd-UAS-bla, beta-lactamase FRET ratio, 18 h; series mostly up to 76.7 µM
Procedure, shortened: as §1

Nc1ccc(-c2ccc(N)cc2)cc1
inactive: Potency [1] > 92 µM | Potency [2] > 92 µM | Potency [3] | outcome [4] | Potency [5] | activation [6] -6.73% | outcome [7] | outcome [8] | Potency [9] | outcome [10] | activity change % (negative = inhibition) [11] 12.4% | Potency [12]

CN(C)N=O
inactive: Potency [1] > 92 µM | Potency [2] > 92 µM | Potency [3] | outcome [4] | activation [13] -0.99% | activation [6] -2.94% | outcome [7] | outcome [8] | outcome [10] | Potency [14] | activity change % (negative = inhibition) [11] 11.5% | Potency [12]

O=c1ccc(=O)[nH][nH]1
inactive: Potency [1] > 92 µM | Potency [2] > 92 µM | Potency [3] | activation [13] -0.172% and -2.47% | Potency [9] | Potency [14] | activity change % (negative = inhibition) [11] -3.55% | activation [15] -0.833% and -3.13%

Clc1cc(Cl)c(Cl)c(Cl)c1
inactive: Potency [1] > 92 µM | Potency [16] > 92 µM | Potency [3] | outcome [4] | activation [6] 16.9% | outcome [8] | outcome [10] | Potency [14] | activity change % (negative = inhibition) [11] -16.6% | Potency [17]

c1ccc2c(c1)CCNC2
inactive: Potency [1] > 92 µM | Potency [2] > 92 µM | Potency [3] | outcome [4] | outcome [18] | outcome [20] | outcome [8] | Potency [9] | Potency [12] | activation [15] -2.09% | Potency [17]
5.94%: max response [19]

CC(C)(C)c1ccccc1O
11% and 14.4%: max response [19]
inactive: Potency [1] > 92 µM | Potency [2] > 92 µM | Potency [3] | outcome [4] | activation [6] 2.08% and 7.02% | outcome [20] | outcome [8] | Potency [9] | outcome [10] | Potency [14] | activity change % (negative = inhibition) [11] 3.5% and 10.7% | Potency [12]

CN(C)C(=O)Nc1cccc(C(F)(F)F)c1
inactive: Potency [1] > 92 µM | Potency [2] > 92 µM | outcome [4] | outcome [18] | outcome [20] | Potency [9] | outcome [10] | Potency [14] | Potency [12] | activation [15] 0.966% and 0.726%
-0.756% and 6.11%: max response [19]

O=C(Cc1ccccc1)OCc1ccccc1
inactive: Potency [1] > 92 µM | Potency [2] > 92 µM | Potency [3] | outcome [4] | Potency [5] | activation [13] -3.22% | activation [6] 0.186% | outcome [18] | outcome [20] | outcome [8] | outcome [10] | Potency [14] | activity change % (negative = inhibition) [11] 0.158% | Potency [17]
18.5%: max response [19]
